# PubChem BioAssay (NCI)
# Values joined by “and” are separate entries in the source; they are usually repeats but may differ in a detail not shown here. Equal values may be shown once. This is part of a sample that, as a whole, favours compounds with a hit. Of some 79,000 tested, about 15% had one in any assay. A structure can be active in one record and inactive in another. Active and inactive are the calls of the source. Rule as the data show it: active = growth inhibition above about 70%; inactive = the rest.
# Key:
# [1] = NCI Yeast Anticancer Drug Screen. Data for the rad50 strain (AID 155);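 also: 0% = growth of vehicle-only cultures of the same strain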; details: S. cerevisiae rad50 strain growth inhibition, stronger effect = higher value
# How it was run: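 Readout: growth inhibition relative to vehicle-treated cultures. Compound exposure was carried out in a genetically defined yeast strain deficient in DNA damage repair.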
# [2] = NCI Yeast Anticancer Drug Screen. Data for the mec2-1 strain (AID 157); details: S. cerevisiae mec2-1 strain, stronger effect = higher value
# How it was run: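 Each compound was tested on mec2-1 yeast, a strain altered in DNA damage repair or cell cycle control. Growth inhibition is reported relative to vehicle.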
# [3] = NCI Yeast Anticancer Drug Screen. Data for the sgs1 mgt1 strain (AID 161);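 also: 0% = growth of cultures given vehicle only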; details: S. cerevisiae sgs1 mgt1 strain, stronger effect = higher value
# How it was run: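 Genetically altered yeast, compound exposure, growth inhibition relative to vehicle.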
# [4] = NCI Yeast Anticancer Drug Screen. Data for the cln2 rad14 strain (AID 165);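 also: 0% = growth equal to vehicle treated cultures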; details: S. cerevisiae cln2 rad14 strain, stronger effect = higher value
# How it was run: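 Test compounds were added to cln2 rad14 yeast cultures; inhibition of growth was then determined by comparison with vehicle treatment.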
# [5] = NCI Yeast Anticancer Drug Screen. Data for the bub3 strain (AID 167); details: S. cerevisiae bub3 mutant strain, stronger effect = higher value
# How it was run: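 Readout: yeast growth inhibition, expressed relative to vehicle-only wells. The test organism is a mutant strain from a panel with lesions in DNA repair or checkpoint genes.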
# [6] = NCI Yeast Anticancer Drug Screen. Data for the mlh1 rad18 strain (AID 175); details: S. cerevisiae mlh1 rad18 strain growth inhibition, stronger effect = higher value
# How it was run: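 Inhibition values reflect reduced growth of mutant yeast versus vehicle-treated controls following compound exposure; the mutations affect DNA damage repair.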
# [7] = at 5.0 µM (retest, dose inferred, filed as 0.5)
# [8] = at 50.0 µM (retest, dose inferred, filed as 5.0)
SMILES,"growth inhibition [1, 7]","growth inhibition [1, 8]",growth inhibition ([1]; at 50.0 µM),"growth inhibition [2, 7]","growth inhibition [2, 8]",growth inhibition ([2]; at 50.0 µM),"growth inhibition [3, 7]","growth inhibition [3, 8]",growth inhibition ([3]; at 50.0 µM),"growth inhibition [4, 7]","growth inhibition [4, 8]",growth inhibition ([4]; at 50.0 µM),"growth inhibition [5, 7]","growth inhibition [5, 8]",growth inhibition ([5]; at 50.0 µM),"growth inhibition [6, 7]","growth inhibition [6, 8]",growth inhibition ([6]; at 50.0 µM)
O=[N+]([O-])c1ccc(OCCN(Cc2ccccc2)Cc2ccccc2)c([N+](=O)[O-])c1,3% (inactive),70% (active),71.5% (active),3% (inactive),38% (inactive),59.2% (inactive),-11% (inactive),61% (inactive),60.4% (inactive),4% (inactive),24% (inactive),34.1% (inactive),3% (inactive),54% (inactive),71.5% (active),5% (inactive),58% (inactive),74.8% (active)
CCN(CC)CCNc1nc(NCCN(CC)CC)c2nc(-c3ccccc3)c(-c3ccccc3)nc2n1,91% (active),98% (active),98.8% (active),84% (active),98% (active),98.2% (active),95% (active),99% (active),98.8% (active),76% (active),97% (active),98% (active),92% (active),98% (active),98% (active),92% (active),98% (active),98.4% (active)
Nc1cc(Cl)c(S(=O)(=O)O)cc1Cl,67% (inactive),98% (active),-16.2% (inactive) and 35.6% (inactive),18% (inactive),98% (active),-1.25% (inactive) and -2.55% (inactive),9% (inactive),96% (active),-1.55% (inactive) and -2.6% (inactive),-7% (inactive),96% (active),-14% (inactive) and 39.3% (inactive),12% (inactive),98% (active),-6.55% (inactive) and 1.75% (inactive),28% (inactive),98% (active),5.2% (inactive) and 30.6% (inactive)
O=C1C=CC(=CC=C2C=CN(CCCCCCCCCCCO)C=C2)C=C1,12% (inactive) and 36% (inactive),93% (active) and 3% (inactive),88.8% (active) and 49.2% (inactive),6% (inactive) and 40% (inactive),90% (active) and -2% (inactive),85.5% (active) and 65% (inactive),-10% (inactive) and 44% (inactive),93% (active) and 2% (inactive),87.6% (active) and 62.8% (inactive),7% (inactive) and 18% (inactive),91% (active) and -8% (inactive),82.7% (active) and 57.4% (inactive),-3% (inactive) and 34% (inactive),98% (active) and 2% (inactive),83% (active) and 50.6% (inactive),10% (inactive) and 37% (inactive),80% (active) and 1% (inactive),88% (active) and 59.2% (inactive)
CCCN(CCC)C(=S)N/N=C/c1ccccn1,99% (active),99% (active),90.5% (active),99% (active),100% (active),93.1% (active),98% (active),99% (active),92.4% (active),98% (active),100% (active),93.5% (active),99% (active),100% (active),92.5% (active),99% (active),99% (active),89.8% (active)
CN(C)c1ccc(/C=C/c2ccnc3ccccc23)c(Cl)c1,-7% (inactive),10% (inactive),-1.1% (inactive) and 16.1% (inactive),-7% (inactive),-4% (inactive),11.4% (inactive) and 3.15% (inactive),-1% (inactive),35% (inactive),-0.1% (inactive) and -2% (inactive),-22% (inactive),-29% (inactive),-32.5% (inactive) and 35.4% (inactive),-1% (inactive),43% (inactive),-1% (inactive) and 23.1% (inactive),-13% (inactive),28% (inactive),-5.45% (inactive) and -11.5% (inactive)
CCCC(O)c1ccc(C)cc1 (stereo not given),11% (inactive) and 1% (inactive),20% (inactive) and 2% (inactive),12.8% (inactive) and -26.4% (inactive),4% (inactive) and 3% (inactive),21% (inactive) and -2% (inactive),33.5% (inactive) and -6.65% (inactive),5% (inactive) and 0% (inactive),33% (inactive) and -1% (inactive),0.4% (inactive) and 15.7% (inactive),5% (inactive) and -1% (inactive),10% (inactive) and 0% (inactive),-43.6% (inactive) and 18.9% (inactive),-2% (inactive) and -3% (inactive),98% (active) and -10% (inactive),-6.05% (inactive) and 14.9% (inactive),7% (inactive) and 5% (inactive),21% (inactive) and 7% (inactive),6.2% (inactive) and -10.3% (inactive)
O=c1[nH]c(SCc2c(Cl)c(Cl)c(Cl)c(Cl)c2Cl)nc(=S)[nH]1,1% (inactive),76% (active),54.1% (inactive),10% (inactive),44% (inactive),38.8% (inactive),3% (inactive),95% (active),92.8% (active),-36% (inactive),67% (inactive),43.1% (inactive),14% (inactive),55% (inactive),65.8% (inactive),2% (inactive),86% (active),70.8% (active)
Cc1nc2c(ccc3[nH]c4ccccc4c32)s1,7% (inactive),99% (active),90.8% (active),9% (inactive),99% (active),92.5% (active),16% (inactive),99% (active),91% (active),-16% (inactive),99% (active),91% (active),8% (inactive),99% (active),91.8% (active),10% (inactive),99% (active),89.9% (active)
COC(=O)C(=O)C(C(=O)C(c1ccccc1)c1ccccc1)c1nc2n(c1O)/C(=N/C(=O)Nc1ccc(Cl)cc1)N=N2 (stereo not given),0% (inactive),41% (inactive),76.6% (active),6% (inactive),58% (inactive),87.2% (active),6% (inactive),80% (active),85.7% (active),-11% (inactive),30% (inactive),56.3% (inactive),-1% (inactive),35% (inactive),41.2% (inactive),-3% (inactive),41% (inactive),78.5% (active)
CS(=O)(=O)OC1CC(n2ccc(=O)[nH]c2=O)OC1COC(c1ccccc1)(c1ccccc1)c1ccccc1 (stereo not given),-14% (inactive),95% (active),14.9% (inactive) and 97% (active),-4% (inactive),95% (active),-4.6% (inactive) and 97% (active),-17% (inactive),54% (inactive),11.3% (inactive) and 50.5% (inactive),0% (inactive),92% (active),2.9% (inactive) and 96.3% (active),-3% (inactive),86% (active),7.25% (inactive) and 97.8% (active),0% (inactive),97% (active),5.6% (inactive) and 97% (active)
Cc1cc(C)nc(NS(=O)(=O)c2ccc(Nc3c4ccccc4nc4c(C(=O)NCCCN(CCO)CCO)cccc34)cc2)n1,-20% (inactive),20% (inactive),45% (inactive),-13% (inactive),-14% (inactive),25.8% (inactive),-2% (inactive),-5% (inactive),-4.65% (inactive),70% (active),5% (inactive),74.3% (active),-14% (inactive),3% (inactive),78.2% (active),-7% (inactive),1% (inactive),60.2% (inactive)
CCCCCCCCOC(=O)c1cc(O)c(O)c(O)c1,49% (inactive),64% (inactive),89.2% (active),46% (inactive),68% (inactive),91.7% (active),59% (inactive),98% (active),93% (active),48% (inactive),98% (active),90% (active),70% (active),97% (active),89.8% (active),44% (inactive),59% (inactive),89.2% (active)
C=C1C(=O)OC2C[C@@]3(C)CCC[C@H](C)C3=CC12 (stereo not given in full) (tested in a mixture with another compound),15% (inactive),97% (active),85.2% (active),32% (inactive),99% (active),93% (active),27% (inactive),99% (active),93.1% (active),19% (inactive),79% (active),60.5% (inactive),5% (inactive),97% (active),92.5% (active),23% (inactive),98% (active),89.2% (active)
CCN(CC)CCNc1n[n+]([O-])c2cc([N+](=O)[O-])ccc2[n+]1[O-],31% (inactive),88% (active),80.5% (active) and 79% (active),5% (inactive),48% (inactive),58.8% (inactive) and 52.6% (inactive),16% (inactive),76% (active),73.5% (active) and 71% (active),32% (inactive),63% (inactive),48% (inactive) and 41% (inactive),-7% (inactive),67% (inactive),43.7% (inactive) and 45.1% (inactive),24% (inactive),85% (active),79.3% (active) and 80.5% (active)
